Source: PubChem BioAssay (Tox21)
Inconclusive results are not listed. Entries that show only a call come without a potency. Calls of active or inactive are those of the source. Unless noted, calls follow the shape of the dose curve; as a rule, active = well fitted curve in the direction sought with a large enough effect in the repeat runs; inconclusive = weak or mixed curves; inactive = no such curve, though single readings can be large; an effect the other way counts as inactive or inconclusive.

Experiments:
[1] = A CellTox Green Cytotoxicity Assay to monitor cytotoxicity in HepG2 cells - 0 hour (AID 1224882); details: CellTox Green fluorescence; series mostly up to 76.8 µM; also: nearly all actives have a fitted effect of over 35% in size
Summary of the method: (§1)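 Read-out is fluorescence of a cyanine dye excluded from live cells that stains DNA of dead HepG2 cells, with signal proportional to cytotoxicity. Plates were read at 0, 8, 16, 24, 32 and 40 h after compound addition.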

[2] = A CellTox Green Cytotoxicity Assay to monitor cytotoxicity in HEK293 cells - 8 hour (AID 1224884); details: CellTox Green fluorescence; series mostly up to 76.8 µM; also: nearly all actives have a fitted effect of over 35% in size
Summary of the method: (§2)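 Nonlytic real-time cytotoxicity: HEK293 + CellTox Green reagent plated, 5 h preincubation, pintool compound addition (23 nL in DMSO), 37 C for 40 h, fluorescence measured at successive time points.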

[3] = qHTS RealTime-Glo MT Cell Viability Assay in HEK293 cells - 8 hour (AID 1224887); details: RealTime-Glo luminescence; series mostly up to 76.8 µM; also: nearly all actives have a fitted effect of over 50% in size; also: potency is read from the fitted curve at half-maximal effect
Summary of the method: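 Cells were seeded together with NanoLuc luciferase and a prosubstrate that viable cells reduce to a luciferase substrate. After a 5 h incubation at 37 C/5% CO2, compounds were added and luminescence was measured repeatedly during 40 h of treatment.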

[4] = qHTS RealTime-Glo MT Cell Viability Assay in HepG2 cells - 0 hour (AID 1224889); details: RealTime-Glo luminescence; series mostly up to 76.8 µM; also: nearly all actives have a fitted effect of over 50% in size
Summary of the method: (§3)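 HepG2 suspension premixed with RealTime-Glo reagents is plated at 600 cells per well and left 5 h at 37 C/5% CO2. Compounds in DMSO then go in, and bioluminescence reflecting viable cell number is recorded over 40 h.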

[5] = qHTS assay to identify small molecule antagonists of the estrogen receptor alpha (ER-alpha) signaling pathway using the BG1 cell line in the presence of 0.1 nM 17-beta-estradiol - cell viability counter screen (AID 1259241); details: VM7Luc4E2 (BG1) viability, CellTiter-Fluor protease, 22 h, 0.1 nM estradiol agonist added; series mostly up to 92.4 µM; also: nearly all actives have a fitted effect of over 40% in size
Summary of the method: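 Following 5 days in phenol red-free medium with charcoal-stripped serum, VM7Luc4E2 cells received test compounds alongside 0.1 nM 17beta-estradiol (final) at 37C for 22 hr. Live cells were then quantified via protease-substrate fluorescence.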

[6] = qHTS assay to identify small molecule antagonists of the androgen receptor (AR) signaling pathway using the MDA cell line in the presence of 0.5 nM R1881 - cell viability counter screen (AID 1259242); details: MDA-kb2 viability, CellTiter-Fluor protease fluorescence, 16 h; series mostly up to 92.4 µM; also: nearly all actives have a fitted effect of over 45% in size
Summary of the method: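 Counter screen for cytotoxicity run in the same wells as the AR antagonist reporter screen: MDA-kb2 cells were treated 16 hr with test compounds and 0.5 nM R1881, then live-cell protease activity was measured by fluorescence.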

[7] = biological target: Estrogen receptor (Homo sapiens) (UniProt P03372); assay: qHTS assay to identify small molecule antagonists of the estrogen receptor alpha (ER-alpha) signaling pathway using the BG1 cell line in the presence of 0.1 nM 17-beta-estradiol (AID 1259244); details: VM7Luc4E2 (BG1) ERE-luciferase, antagonist mode, 0.1 nM E2, 22 h; series mostly up to 42.5 µM; also: nearly all actives have a fitted effect of over 50% in size
Summary of the method: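 Cells: VM7Luc4E2, endogenous ER-alpha, 4x ERE-luc stable. Pre-culture 5 d, phenol red-free, charcoal-stripped FBS. Plated 24 h, compound + E2 0.1 nM final, 22 h 37C/5% CO2. Readout ONE-Glo luminescence.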

[8] = qHTS assay to identify small molecule HDAC inhibitors (AID 1259364); details: HCT-116 HDAC-Glo I/II luminescence, 2 h; series mostly up to 92.4 µM; also: top concentration of the series differs between compounds; nearly all actives have a fitted effect of over 45% in size
Summary of the method: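 Luminescence from a cell-permeant luminogenic class I/II HDAC substrate reports endogenous deacetylase activity in intact HCT-116 cells treated with compounds for 2 h.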

[9] = qHTS assay to identify small molecule HDAC inhibitors - cell viability counter screen (AID 1259365); details: HCT-116 viability, CellTiter-Glo ATP luminescence, 2 h; series mostly up to 92.4 µM; also: nearly all actives have a fitted effect of over 50% in size
Summary of the method: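 HCT-116 wild-type, overnight attachment; 2hr drug exposure, 37C; CellTiter-Glo luminescent ATP readout after 30min RT.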

[10] = qHTS assay to identify small molecule agonists of the sonic hedgehog signaling (Shh) pathway (AID 1259368; calls by dose curve;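 also: NIH/3T3-derived 3T3Gli1-Luc cells carrying a stable Gli1-driven firefly luciferase reporter; nearly all actives have a fitted effect of over 15% in size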); details: NIH/3T3 Gli1-Luc reporter, luciferase, 24 h, active compounds read high; series mostly up to 92.4 µM
Summary of the method: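 3T3Gli1-Luc (NIH/3T3 clone, stable Gli1-Luc); 4 hr pre-incubation, then cpd in DMSO 24 hr, 37 C/5% CO2; luciferase reagent 30 min RT; luminescence.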

[11] = A CellTox Green Cytotoxicity Assay to monitor cytotoxicity in HEK293 cells - 16 hour (AID 1224888); details: CellTox Green fluorescence; series mostly up to 76.8 µM; also: nearly all actives have a fitted effect of over 35% in size
Summary of the method: as §2

[12] = qHTS assay to identify small molecule agonists of the sonic hedgehog signaling (Shh) pathway - cell viability counter screen (AID 1259366); details: NIH/3T3 Gli1-Luc viability, CellTiter-Fluor, 24 h; series mostly up to 92.4 µM; also: nearly all actives have a fitted effect of over 50% in size; also: potency is read from the fitted curve at half-maximal effect
Summary of the method: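 Compounds in DMSO were pin-transferred onto 3T3 Gli1-Luc cells that had settled 4hr; plates then stood 24hr at 37C and 5% CO2. One hour before the end, CellTiter-Fluor was added and fluorescence recorded.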

[13] = qHTS assay to identify small molecule antagonists of the sonic hedgehog signaling (Shh) pathway - cell viability counter screen (AID 1259367); details: NIH/3T3 Gli1-Luc viability, CellTiter-Fluor, 24 h; series mostly up to 92.4 µM; also: nearly all actives have a fitted effect of over 55% in size
Summary of the method: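 After a 4 hr settling period, 3T3 Gli1-Luc cells were treated with DMSO-dissolved chemicals and conditioned medium, kept 24 hr at 37C in 5% CO2, and assayed for viability by CellTiter-Fluor fluorescence following 1 hr reagent incubation.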

[14] = A CellTox Green Cytotoxicity Assay to monitor cytotoxicity in HepG2 cells - 32 hour (AID 1224883); details: CellTox Green fluorescence; series mostly up to 76.8 µM; also: nearly all actives have a fitted effect of over 50% in size; also: potency is read from the fitted curve at half-maximal effect
Summary of the method: as §1

[15] = qHTS RealTime-Glo MT Cell Viability Assay in HEK293 cells - 24 hour (AID 1224886); details: RealTime-Glo luminescence; series mostly up to 76.8 µM; also: nearly all actives have a fitted effect of over 50% in size; also: potency is read from the fitted curve at half-maximal effect
Summary of the method: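 Reads taken at 0, 8, 16, 24, 32 and 40 h from the same wells. HEK293 cells (600/well) carried RealTime-Glo reagents from seeding, with compound added after a 5 h settle at 37 C.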

[16] = A CellTox Green Cytotoxicity Assay to monitor cytotoxicity in HepG2 cells - 8 hour (AID 1224890); details: CellTox Green fluorescence; series mostly up to 76.8 µM; also: nearly all actives have a fitted effect of over 45% in size; also: potency is read from the fitted curve at half-maximal effect
Summary of the method: as §1

[17] = biological target: Androgen receptor (Homo sapiens) (UniProt P10275); assay: qHTS assay to identify small molecule antagonists of the androgen receptor (AR) signaling pathway using the MDA cell line in the presence of 0.5 nM R1881 (AID 1259243); details: MDA-kb2 MMTV-luciferase, R1881 0.5 nM, 16 h; series mostly up to 42.5 µM; also: nearly all actives have a fitted effect of over 50% in size
Summary of the method: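 Luciferase luminescence is the read-out: compounds are tested for suppressing 0.5 nM R1881-driven MMTV reporter activity in MDA-kb2 cells after 16 hr at 37C.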

[18] = qHTS assay to identify small molecule antagonists of the sonic hedgehog signaling (Shh) pathway (AID 1259369; calls by dose curve; also: nearly all actives have a fitted effect of over 45% in size; also: potency is read from the fitted curve at half-maximal effect); details: NIH/3T3 Gli1-Luc reporter, Shh antagonist, luminescence 24 h; series mostly up to 92.4 µM
Summary of the method: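 3T3Gli1-Luc, conditioned-medium-stimulated, 24hr cpd, 37C/5% CO2; Gli1-driven firefly Luc luminescence after 30min RT with luciferase reagent. Cells plated 4hr before cpd.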

[19] = qHTS RealTime-Glo MT Cell Viability Assay in HepG2 cells - 16 hour (AID 1224885); details: RealTime-Glo luminescence; series mostly up to 76.8 µM; also: nearly all actives have a fitted effect of over 50% in size
Summary of the method: as §3

Estrogen receptor (Homo sapiens), sequence (P03372 whole entry, looked up): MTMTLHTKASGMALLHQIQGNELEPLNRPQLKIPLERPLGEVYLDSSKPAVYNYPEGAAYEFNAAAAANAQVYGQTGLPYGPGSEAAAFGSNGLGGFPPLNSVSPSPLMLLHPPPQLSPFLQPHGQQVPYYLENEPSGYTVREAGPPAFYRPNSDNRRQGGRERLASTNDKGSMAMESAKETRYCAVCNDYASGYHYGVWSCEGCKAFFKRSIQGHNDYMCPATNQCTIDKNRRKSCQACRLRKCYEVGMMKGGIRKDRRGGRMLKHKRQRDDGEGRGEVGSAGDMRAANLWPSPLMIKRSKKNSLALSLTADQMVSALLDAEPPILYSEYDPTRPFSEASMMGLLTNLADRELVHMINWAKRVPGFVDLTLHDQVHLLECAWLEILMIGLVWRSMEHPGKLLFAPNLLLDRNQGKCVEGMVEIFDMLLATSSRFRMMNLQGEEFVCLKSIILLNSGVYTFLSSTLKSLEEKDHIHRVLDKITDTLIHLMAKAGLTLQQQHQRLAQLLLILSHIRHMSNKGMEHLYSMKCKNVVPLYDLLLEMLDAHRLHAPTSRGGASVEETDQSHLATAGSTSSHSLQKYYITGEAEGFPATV
Androgen receptor (Homo sapiens), sequence (P10275 whole entry, looked up): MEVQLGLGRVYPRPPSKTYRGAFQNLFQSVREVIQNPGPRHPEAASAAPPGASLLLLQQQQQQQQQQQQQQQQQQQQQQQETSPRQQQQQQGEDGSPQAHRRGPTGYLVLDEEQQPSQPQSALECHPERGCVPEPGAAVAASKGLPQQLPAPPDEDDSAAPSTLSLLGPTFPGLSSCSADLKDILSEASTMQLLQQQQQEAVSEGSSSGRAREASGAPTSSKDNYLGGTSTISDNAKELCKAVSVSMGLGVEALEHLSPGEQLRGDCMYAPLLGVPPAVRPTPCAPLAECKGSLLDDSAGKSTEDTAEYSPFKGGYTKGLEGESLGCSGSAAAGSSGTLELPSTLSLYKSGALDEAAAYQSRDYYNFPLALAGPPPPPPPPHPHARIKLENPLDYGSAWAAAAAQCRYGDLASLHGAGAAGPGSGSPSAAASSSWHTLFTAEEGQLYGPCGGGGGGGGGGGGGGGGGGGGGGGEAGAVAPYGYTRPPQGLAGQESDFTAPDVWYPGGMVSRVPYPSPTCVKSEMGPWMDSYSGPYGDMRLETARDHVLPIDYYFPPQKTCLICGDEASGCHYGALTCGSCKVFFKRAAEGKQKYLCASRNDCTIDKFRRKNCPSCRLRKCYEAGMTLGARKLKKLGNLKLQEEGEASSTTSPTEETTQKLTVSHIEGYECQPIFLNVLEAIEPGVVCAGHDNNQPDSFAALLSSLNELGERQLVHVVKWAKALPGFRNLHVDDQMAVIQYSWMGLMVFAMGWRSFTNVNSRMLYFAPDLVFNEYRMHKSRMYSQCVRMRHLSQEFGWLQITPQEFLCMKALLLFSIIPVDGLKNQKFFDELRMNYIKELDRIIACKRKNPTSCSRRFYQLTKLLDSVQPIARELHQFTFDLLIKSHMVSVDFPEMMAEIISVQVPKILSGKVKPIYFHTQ

Row | Compound | Potency [1] | Potency [2] | Potency [3] | Potency [4] | Potency [5] | Potency [6] | Potency [7] | Potency [8] | Potency [9] | outcome [10] | Potency [11] | Potency [12] | Potency [13] | Potency [14] | Potency [15] | Potency [16] | Potency [17] | Potency [18] | Potency [19]
1 | O=C(Cl)c1cc(C(=O)Cl)cc(C(=O)Cl)c1 | inactive | inactive | 49 µM (active) | inactive | inactive | inactive | inactive | inactive | inactive | inactive | – | – | – | – | – | – | – | – | –
2 | CCCCCCCCCCCCN1CCCCCC1=O | – | inactive | – | inactive | inactive | inactive | – | inactive | inactive | inactive | inactive | inactive | inactive | – | – | – | – | – | –
3 | CC(COCCO)OCCO (centres undefined) | inactive | – | inactive | inactive | inactive | inactive | – | inactive | inactive | inactive | inactive | inactive | inactive | inactive | inactive | inactive | inactive | inactive | –
4 | CC1=CC[C@H](C(C)C)C=C1 | – | – | inactive | inactive | inactive | inactive | inactive | inactive | inactive | inactive | inactive | inactive | inactive | inactive | inactive | inactive | – | – | inactive
5 | CNCCCCOc1ccccc1Cc1ccccc1 | – | – | – | inactive | inactive | – | inactive | inactive | inactive | inactive | – | 33.5 µM (active) | – | 21.3 µM (active) | 21.3 µM (active) | 21.3 µM (active) | – | 10.6 µM (active) | –
6 | O=C1CCCCCCCCCCCC(=O)OCCO1 | inactive | inactive | inactive | inactive | inactive | inactive | inactive | inactive | inactive | inactive | – | inactive | inactive | – | inactive | inactive | inactive | inactive | inactive
